According to PubChem BioAssay (EPA / NIEHS):
Results filed as inconclusive are left out. Calls of active or inactive are those of the source. The calls were made as follows, unless noted: active = hit-call score of the fitted dose curve at least 0.9, where 1 is the maximum; inconclusive = response in the unintended direction; inactive = score below 0.9.

What was measured:
[1] = read-out: Intercellular Adhesion Molecule 1 (ICAM1), ICAM1 (gene 3383); experiment: BSK_3C_ICAM1: BioMAP Diversity Plus: 3C Assay for Intercellular Adhesion Molecule 1 (ICAM1) Biomarker Activity (AID 2283003; active = hit-call score of the fitted dose curve at least 0.9, where 1 is the maximum; inactive = score below 0.9); conditions: primary human endothelial cells (HUVEC); actives raise or lower the signal
Outline: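 ELISA readout of ICAM1 in human umbilical vein endothelial cells in the 3C system, taken 24 h post-dose. Gain or loss of signal versus DMSO was fitted in both directions, with SRB total-protein staining run in parallel.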

[2] = molecular target: human Retinoic Acid Receptor beta (RARb), RARB (gene 5915) (UniProt P10826); experiment: ATG_RARb_TRANS: Attagene TRANS-FACTORIAL HepG2 Assay for human Retinoic Acid Receptor beta (AID 2283004)
Outline: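 Transient transfection of HepG2 with multiple reporter units → chemical dosing, 24 h → total RNA isolation → RT with oligo(dT) → reporter-specific PCR, 6-FAM primer extension, HpaI digest → capillary electrophoresis. Positive direction vs DMSO control.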

[3] = molecular target: Retinoic acid receptor alpha (Homo sapiens) (UniProt P10276); experiment: ATG_RARa_TRANS: Attagene TRANS-FACTORIAL HepG2 Assay for human Retinoic Acid Receptor alpha (RARa) (AID 2283005)
Outline: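 HepG2 cells transiently transfected with multiple reporter units expressing chimeric RARα-GAL4 fusion, with GAL4-UAS-driven reporters. After 24 h compound exposure, reporter mRNA induction quantified by RT-PCR and capillary electrophoresis with fluorescent labeling; gain-of-signal fitted relative to DMSO control.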

[4] = BSK_3C_Proliferation: Cell Proliferation Assessment in the BioMAP Diversity Plus: 3C Assay (AID 2283006; active = hit-call score of the fitted dose curve at least 0.9, where 1 is the maximum; inactive = score below 0.9;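 as to AC50: potency may reflect either rise or fall in cell number versus DMSO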); conditions: primary human endothelial cells (HUVEC)
Outline: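 Proliferation as total protein: sulforhodamine B (0.1%) stain of TCA-fixed subconfluent human umbilical vein endothelial cells, absorbance 560 nm, 48 h after dosing. Activity fitted in both directions against DMSO baseline.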

[5] = molecular target: Peroxisome proliferator-activated receptor gamma (Homo sapiens) (UniProt P37231); experiment: ATG_PPARg_TRANS: Attagene TRANS-FACTORIAL HepG2 Assay for human Peroxisome Proliferator-activated Receptor-gamma (PPARg) (AID 2283007)
Outline: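 Transient transfection of HepG2 with GAL4-UAS-driven reporter units; chemical dosing 24 h; total RNA → oligo(dT) RT → PCR with reporter primers → 6-FAM primer extension → HpaI digest 2 h 37 C → capillary electrophoresis. Positive direction vs DMSO.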

[6] = molecular target: Nuclear receptor subfamily 1 group I member 2 (Homo sapiens) (UniProt O75469); experiment: ATG_PXR_TRANS: Attagene TRANS-FACTORIAL HepG2 Assay for human Pregnane X Receptor (PXR) (AID 2283008)
Outline: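 HepG2 transfected (FuGene 6) with GAL4-UAS reporter units + PXR-Gal4 chimera; dosed 24 h. Total RNA → oligo(dT) RT → PCR → 6-FAM primer extension → HpaI cut → CE. Gain-of-signal vs DMSO.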

[7] = molecular target: human Retinoic Acid Receptor gamma (RARg), RARG (gene 5916) (UniProt P13631); experiment: ATG_RARg_TRANS: Attagene TRANS-FACTORIAL HepG2 Assay for human Retinoic Acid Receptor gamma (RARg) (AID 2283009);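 as to AC50: AC50 is for reporter induction above DMSO meaning RARg activation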
Outline: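 Transactivation of exogenous RARg-Gal4 fusion measured as reporter transcript induction after 24 h in transfected HepG2 cells. RNA reverse-transcribed, amplified, fluorescently labeled and resolved by capillary electrophoresis; increase relative to DMSO.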

[8] = molecular target: human RAR-related Orphan Receptor beta (RORb), RORB (gene 6096) (UniProt Q92753); experiment: ATG_RORb_TRANS: Attagene TRANS-FACTORIAL HepG2 Assay for human RAR-related Orphan Receptor beta (RORb) (AID 2283010)
Outline: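 Read-out is reporter mRNA induction, quantified by RT-PCR with fluorescent capillary electrophoresis, 24 h post-dose in transiently transfected HepG2 expressing exogenous NR-Gal4 chimera. Activity fitted upward versus DMSO.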

[9] = molecular target: Retinoic acid receptor RXR-alpha (Homo sapiens) (UniProt P19793); experiment: ATG_RXRa_TRANS: Attagene TRANS-FACTORIAL HepG2 Assay for human Retinoid X Receptor alpha (RXRa) (AID 2283012)
Outline: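 TRANS format reporting activity of exogenous RXRa-Gal4 chimera in transiently transfected HepG2, 24 h exposure. Reporter transcripts quantified by RT-PCR with capillary electrophoresis, with gain of signal scored relative to DMSO.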

[10] = molecular target: human Thyroid Receptor alpha (THRa1), THRA (gene 7067) (UniProt P10827); experiment: ATG_THRa1_TRANS: Attagene TRANS-FACTORIAL HepG2 Assay for human Thyroid Receptor alpha (THRa1) (AID 2283014)
Outline: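 Reporter transcript induction, read by capillary electrophoresis of 6-FAM-labelled RT-PCR products, reflects activity of a transfected THRa1-Gal4 fusion in HepG2 liver cells. Cells were dosed for 24 h; activity was fitted in the positive direction against DMSO.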

[11] = read-out: E-selectin (Homo sapiens) (UniProt P16581); experiment: BSK_3C_Eselectin: BioMAP Diversity Plus: 3C Assay for Eselectin Biomarker Activity (AID 2283015; active = hit-call score of the fitted dose curve at least 0.9, where 1 is the maximum; inactive = score below 0.9); conditions: primary human endothelial cells (HUVEC); actives raise or lower the signal
Outline: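 ELISA read-out of E-selectin on endothelial monolayers after 24 h chemical treatment. Human umbilical vein primary cells served as the system, with DMSO defining baseline activity for bidirectional fitting.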

[12] = read-out: Interleukin-1 alpha (IL1a), IL1A (gene 3552); experiment: BSK_BE3C_IL1a: BioMAP Diversity Plus: BE3C Assay for Interleukin-1 alpha (IL1a) Biomarker Activity (AID 2283016; active = hit-call score of the fitted dose curve at least 0.9, where 1 is the maximum; inactive = score below 0.9); conditions: primary human bronchial epithelial cells; actives raise or lower the signal
Outline: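 IL-1a measured by ELISA after 24 h treatment of human primary bronchial epithelial cells, with gain or loss of signal fitted versus DMSO. Parallel cultures stained with SRB gauge overt cytotoxicity.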

[13] = read-out: Monocyte Chemoattractant Protein-1 (MCP1), CCL2 (gene 6347); experiment: BSK_3C_MCP1: BioMAP Diversity Plus: 3C Assay for Monocyte Chemoattractant Protein-1 (MCP1) Biomarker Activity (AID 2283017; active = hit-call score of the fitted dose curve at least 0.9, where 1 is the maximum; inactive = score below 0.9); conditions: primary human endothelial cells (HUVEC); actives raise or lower the signal
Outline: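 ELISA read-out of MCP-1 from human umbilical vein endothelial cell cultures harvested 24 h post-dosing. Gain or loss of signal was fitted relative to DMSO.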

[14] = read-out: Monocyte Chemoattractant Protein-1 (MCP1), CCL2 (gene 6347); experiment: BSK_4H_MCP1: BioMAP Diversity Plus: 4H Assay for Monocyte Chemoattractant Protein-1 (MCP1) Biomarker Activity (AID 2283018; active = hit-call score of the fitted dose curve at least 0.9, where 1 is the maximum; inactive = score below 0.9); conditions: primary human endothelial cells (HUVEC); actives raise or lower the signal
Outline: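 ELISA of MCP-1 (CCL2) 24 h after chemical dosing of HUVEC in the BioMAP 4H system. Gain or loss versus DMSO fitted; parallel SRB staining (560 nm) tracked overt cytotoxicity.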

[15] = read-out: Human Leukocyte Antigen - DR isotype (HLADR), HLA-DRA (gene 3122); experiment: BSK_3C_HLADR: BioMAP Diversity Plus: 3C Assay for Human Leukocyte Antigen - DR isotype (HLADR) Biomarker Activity (AID 2283019; active = hit-call score of the fitted dose curve at least 0.9, where 1 is the maximum; inactive = score below 0.9;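 as to outcome: ELISA of cell-surface HLA-DR on HUVEC 24 h after dosing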); conditions: primary human endothelial cells (HUVEC); actives raise or lower the signal
Outline: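 ELISA readout of surface HLA-DR on human umbilical vein endothelium, taken 24 h after chemical treatment. Gain- and loss-of-signal were both fitted relative to DMSO.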

[16] = read-out: Interleukin-8 (IL8), CXCL8 (gene 3576); experiment: BSK_3C_IL8: BioMAP Diversity Plus: 3C Assay for Interleukin-8 (IL8) Biomarker Activity (AID 2283020; active = hit-call score of the fitted dose curve at least 0.9, where 1 is the maximum; inactive = score below 0.9); conditions: primary human endothelial cells (HUVEC); actives raise or lower the signal
Outline: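 IL-8 was measured by ELISA in HUVEC cultures 24 h after chemical dosing, with gain or loss of signal fitted relative to DMSO. Parallel SRB total-protein staining tracked overt cytotoxicity.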

[17] = read-out: Monokine induced gamma interferon (MIG), CXCL9 (gene 4283); experiment: BSK_3C_MIG: BioMAP Diversity Plus: 3C Assay for Monokine induced gamma interferon (MIG) Biomarker Activity (AID 2283021; active = hit-call score of the fitted dose curve at least 0.9, where 1 is the maximum; inactive = score below 0.9;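 also: MIG protein level measured by immunoassay in the treated endothelial cultures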); conditions: primary human endothelial cells (HUVEC); actives raise or lower the signal
Outline: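 ELISA measurement of MIG in human umbilical vein endothelial cells 24 h after treatment. Cytotoxicity tracked by SRB staining in parallel cultures; gain or loss of signal fitted relative to DMSO.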

[18] = molecular target: human Vitamin D Receptor (VDR), VDR (gene 7421) (UniProt P11473); experiment: ATG_VDR_TRANS: Attagene TRANS-FACTORIAL HepG2 Assay for human Vitamin D Receptor (VDR) (AID 2283022)
Outline: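 Steps: transfect HepG2 with GAL4-UAS-driven reporter constructs; dose compounds 24 h; isolate RNA, reverse-transcribe, PCR-amplify with 6-FAM-labelled primer extension and HpaI digestion; quantify fragments by capillary electrophoresis relative to DMSO.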

[19] = molecular target: human RAR-related Orphan Receptor gamma (RORg), RORC (gene 6097) (UniProt P51449); experiment: ATG_RORg_TRANS: Attagene TRANS-FACTORIAL HepG2 Assay for human RAR-related Orphan Receptor gamma (RORg) (AID 2283011)
Outline: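 First, HepG2 liver cells were transfected with GAL4-UAS-driven reporter constructs and the RORg-Gal4 fusion. Next, they were treated with chemical for 24 h. Finally, reporter mRNA was quantified by RT-PCR and capillary electrophoresis, with upward activity fitted against DMSO.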

[20] = molecular target: human Retinoid X Receptor beta (RXRb), RXRB (gene 6257) (UniProt P28702); experiment: ATG_RXRb_TRANS: Attagene TRANS-FACTORIAL HepG2 Assay for human Retinoid X Receptor beta (RXRb) (AID 2283013)
Outline: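 Readout is reporter transcript induction after 24 h dosing. It is measured by RT-PCR of total RNA followed by fluorescent capillary electrophoresis. HepG2 liver cells carry transfected multiple reporter units driven by an exogenous RXRb-Gal4 fusion; activity is relative to DMSO.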

Sequence of human Thyroid Receptor alpha (THRa1), THRA (gene 7067) (P10827 whole entry, looked up, the tested form may be a part): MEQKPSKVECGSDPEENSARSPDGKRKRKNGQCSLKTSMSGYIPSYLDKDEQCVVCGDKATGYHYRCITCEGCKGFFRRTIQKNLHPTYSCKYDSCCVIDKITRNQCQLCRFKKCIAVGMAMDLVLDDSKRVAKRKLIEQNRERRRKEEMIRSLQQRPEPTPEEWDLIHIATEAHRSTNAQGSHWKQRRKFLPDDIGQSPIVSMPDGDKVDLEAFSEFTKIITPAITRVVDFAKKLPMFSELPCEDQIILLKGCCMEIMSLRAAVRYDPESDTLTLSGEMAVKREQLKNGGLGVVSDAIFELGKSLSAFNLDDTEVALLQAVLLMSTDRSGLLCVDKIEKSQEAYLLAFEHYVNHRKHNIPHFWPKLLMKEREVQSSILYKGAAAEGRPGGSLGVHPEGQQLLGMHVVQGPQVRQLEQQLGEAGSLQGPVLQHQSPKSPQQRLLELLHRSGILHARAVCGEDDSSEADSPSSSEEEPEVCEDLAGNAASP
Sequence of human RAR-related Orphan Receptor beta (RORb), RORB (gene 6096) (Q92753 whole entry, looked up, the tested form may be a part): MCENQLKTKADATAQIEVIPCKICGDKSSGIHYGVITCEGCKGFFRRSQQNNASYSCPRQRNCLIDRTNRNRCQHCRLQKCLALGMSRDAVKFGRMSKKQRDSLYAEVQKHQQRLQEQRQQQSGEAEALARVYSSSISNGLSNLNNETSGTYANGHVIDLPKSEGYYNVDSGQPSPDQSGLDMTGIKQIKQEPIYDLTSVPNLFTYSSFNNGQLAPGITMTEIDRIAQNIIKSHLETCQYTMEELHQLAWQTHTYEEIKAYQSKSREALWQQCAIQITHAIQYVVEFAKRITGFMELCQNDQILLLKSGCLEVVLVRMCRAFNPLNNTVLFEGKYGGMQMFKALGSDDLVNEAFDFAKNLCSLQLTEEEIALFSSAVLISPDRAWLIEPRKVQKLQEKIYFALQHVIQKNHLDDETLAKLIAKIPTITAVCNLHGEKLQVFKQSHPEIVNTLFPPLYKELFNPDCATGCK
Sequence of human Retinoic Acid Receptor gamma (RARg), RARG (gene 5916) (P13631 whole entry, looked up, the tested form may be a part): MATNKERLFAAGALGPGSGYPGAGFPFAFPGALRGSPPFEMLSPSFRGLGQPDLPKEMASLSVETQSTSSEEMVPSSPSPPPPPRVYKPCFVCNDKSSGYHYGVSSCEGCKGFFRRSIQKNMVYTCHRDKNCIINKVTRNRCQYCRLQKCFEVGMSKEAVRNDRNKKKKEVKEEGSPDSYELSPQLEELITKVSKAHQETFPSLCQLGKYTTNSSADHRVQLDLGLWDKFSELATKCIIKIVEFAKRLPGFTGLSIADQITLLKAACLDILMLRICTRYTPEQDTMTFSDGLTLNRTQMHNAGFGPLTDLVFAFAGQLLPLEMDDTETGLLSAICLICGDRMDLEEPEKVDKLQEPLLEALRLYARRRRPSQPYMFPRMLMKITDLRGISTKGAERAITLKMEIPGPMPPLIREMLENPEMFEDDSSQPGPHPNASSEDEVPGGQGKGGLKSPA
Sequence of Nuclear receptor subfamily 1 group I member 2 (Homo sapiens) (O75469 whole entry, looked up, the tested form may be a part): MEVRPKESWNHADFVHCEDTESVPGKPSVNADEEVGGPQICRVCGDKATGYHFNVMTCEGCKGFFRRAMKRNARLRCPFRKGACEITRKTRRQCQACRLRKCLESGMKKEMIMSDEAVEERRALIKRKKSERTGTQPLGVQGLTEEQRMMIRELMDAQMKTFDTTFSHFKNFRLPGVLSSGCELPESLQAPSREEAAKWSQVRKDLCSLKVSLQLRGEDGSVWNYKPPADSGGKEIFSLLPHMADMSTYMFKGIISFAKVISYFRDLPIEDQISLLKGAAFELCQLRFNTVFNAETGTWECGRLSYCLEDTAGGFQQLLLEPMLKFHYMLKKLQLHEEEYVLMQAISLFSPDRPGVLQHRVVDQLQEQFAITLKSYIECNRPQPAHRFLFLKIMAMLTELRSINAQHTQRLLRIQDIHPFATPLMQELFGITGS
Sequence of Retinoic acid receptor RXR-alpha (Homo sapiens) (P19793 whole entry, looked up, the tested form may be a part): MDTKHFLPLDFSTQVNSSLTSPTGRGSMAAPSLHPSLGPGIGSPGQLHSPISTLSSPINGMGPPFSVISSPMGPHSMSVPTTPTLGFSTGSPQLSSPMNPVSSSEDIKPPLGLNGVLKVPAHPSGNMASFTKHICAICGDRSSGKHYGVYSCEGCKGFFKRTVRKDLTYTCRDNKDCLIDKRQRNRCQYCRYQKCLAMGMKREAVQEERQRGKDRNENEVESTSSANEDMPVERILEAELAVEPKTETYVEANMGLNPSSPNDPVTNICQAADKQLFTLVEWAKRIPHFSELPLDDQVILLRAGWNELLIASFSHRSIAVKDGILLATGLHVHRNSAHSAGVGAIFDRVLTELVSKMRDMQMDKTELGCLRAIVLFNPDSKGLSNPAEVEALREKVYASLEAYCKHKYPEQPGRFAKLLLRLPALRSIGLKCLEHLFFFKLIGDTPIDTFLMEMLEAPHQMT
Sequence of human Retinoic Acid Receptor beta (RARb), RARB (gene 5915) (P10826 whole entry, looked up): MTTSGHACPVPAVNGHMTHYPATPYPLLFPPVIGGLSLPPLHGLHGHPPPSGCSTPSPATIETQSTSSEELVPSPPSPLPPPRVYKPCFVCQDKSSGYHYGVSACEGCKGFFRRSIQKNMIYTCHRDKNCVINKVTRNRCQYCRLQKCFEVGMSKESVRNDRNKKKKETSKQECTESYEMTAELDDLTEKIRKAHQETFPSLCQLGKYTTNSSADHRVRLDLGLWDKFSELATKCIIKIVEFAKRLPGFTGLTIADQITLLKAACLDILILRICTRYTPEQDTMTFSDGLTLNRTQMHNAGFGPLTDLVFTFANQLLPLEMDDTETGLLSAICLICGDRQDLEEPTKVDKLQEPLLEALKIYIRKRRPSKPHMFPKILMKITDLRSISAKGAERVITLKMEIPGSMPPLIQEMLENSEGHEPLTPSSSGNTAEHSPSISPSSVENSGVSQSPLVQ
Sequence of Retinoic acid receptor alpha (Homo sapiens) (P10276 whole entry, looked up, the tested form may be a part): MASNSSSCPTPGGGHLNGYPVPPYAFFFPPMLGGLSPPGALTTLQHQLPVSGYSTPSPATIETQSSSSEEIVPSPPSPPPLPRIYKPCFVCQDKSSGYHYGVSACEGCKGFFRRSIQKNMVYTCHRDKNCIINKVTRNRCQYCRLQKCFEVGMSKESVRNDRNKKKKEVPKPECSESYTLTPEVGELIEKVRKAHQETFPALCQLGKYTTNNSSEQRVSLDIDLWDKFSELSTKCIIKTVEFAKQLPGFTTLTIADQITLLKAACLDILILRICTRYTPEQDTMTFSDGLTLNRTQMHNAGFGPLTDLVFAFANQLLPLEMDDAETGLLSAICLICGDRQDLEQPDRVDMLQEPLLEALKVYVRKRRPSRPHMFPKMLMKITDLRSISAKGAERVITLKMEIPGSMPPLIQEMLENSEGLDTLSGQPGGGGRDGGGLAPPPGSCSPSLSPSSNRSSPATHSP
Sequence of human Retinoid X Receptor beta (RXRb), RXRB (gene 6257) (P28702 whole entry, looked up, the tested form may be a part): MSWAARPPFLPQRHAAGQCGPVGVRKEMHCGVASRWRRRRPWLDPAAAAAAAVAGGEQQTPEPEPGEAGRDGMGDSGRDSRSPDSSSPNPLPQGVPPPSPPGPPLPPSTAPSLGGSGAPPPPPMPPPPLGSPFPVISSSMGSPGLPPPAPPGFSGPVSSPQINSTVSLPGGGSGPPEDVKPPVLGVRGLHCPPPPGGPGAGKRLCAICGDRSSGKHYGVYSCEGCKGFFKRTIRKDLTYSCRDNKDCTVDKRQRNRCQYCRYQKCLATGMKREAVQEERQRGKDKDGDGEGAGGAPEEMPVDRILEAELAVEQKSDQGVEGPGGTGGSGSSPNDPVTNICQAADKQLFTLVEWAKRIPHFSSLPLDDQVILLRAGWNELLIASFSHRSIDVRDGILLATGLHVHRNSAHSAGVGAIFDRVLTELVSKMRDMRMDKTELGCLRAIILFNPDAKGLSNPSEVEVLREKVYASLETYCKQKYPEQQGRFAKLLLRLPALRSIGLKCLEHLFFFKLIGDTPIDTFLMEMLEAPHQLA
Sequence of Peroxisome proliferator-activated receptor gamma (Homo sapiens) (P37231 whole entry, looked up, the tested form may be a part): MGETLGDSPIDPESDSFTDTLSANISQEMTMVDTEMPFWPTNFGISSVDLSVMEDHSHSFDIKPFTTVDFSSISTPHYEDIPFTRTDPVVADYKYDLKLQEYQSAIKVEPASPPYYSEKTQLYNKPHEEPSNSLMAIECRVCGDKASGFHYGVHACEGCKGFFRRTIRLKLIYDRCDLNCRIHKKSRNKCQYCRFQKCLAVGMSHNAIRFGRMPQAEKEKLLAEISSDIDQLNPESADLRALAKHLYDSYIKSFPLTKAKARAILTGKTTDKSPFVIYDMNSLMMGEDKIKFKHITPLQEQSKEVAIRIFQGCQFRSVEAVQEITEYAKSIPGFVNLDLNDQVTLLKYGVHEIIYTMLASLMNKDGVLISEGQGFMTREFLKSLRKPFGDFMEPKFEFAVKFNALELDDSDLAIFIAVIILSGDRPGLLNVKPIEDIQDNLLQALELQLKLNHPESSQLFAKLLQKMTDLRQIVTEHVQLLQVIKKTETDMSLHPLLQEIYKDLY
Sequence of human RAR-related Orphan Receptor gamma (RORg), RORC (gene 6097) (P51449 whole entry, looked up, the tested form may be a part): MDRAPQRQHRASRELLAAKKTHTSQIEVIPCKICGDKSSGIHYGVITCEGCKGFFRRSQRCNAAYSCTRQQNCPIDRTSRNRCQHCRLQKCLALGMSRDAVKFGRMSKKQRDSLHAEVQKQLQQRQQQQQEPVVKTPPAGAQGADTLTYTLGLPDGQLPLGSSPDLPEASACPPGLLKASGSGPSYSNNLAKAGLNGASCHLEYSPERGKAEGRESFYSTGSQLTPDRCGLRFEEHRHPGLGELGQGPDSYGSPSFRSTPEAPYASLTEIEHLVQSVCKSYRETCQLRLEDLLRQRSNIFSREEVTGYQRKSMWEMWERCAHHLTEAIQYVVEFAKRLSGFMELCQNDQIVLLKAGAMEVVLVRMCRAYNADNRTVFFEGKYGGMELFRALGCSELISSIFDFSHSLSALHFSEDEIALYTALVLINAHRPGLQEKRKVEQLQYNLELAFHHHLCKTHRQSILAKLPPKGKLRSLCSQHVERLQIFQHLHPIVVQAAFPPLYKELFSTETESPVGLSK

**Q.** Which results are given for Cc1ccc2nc3sc(=O)sc3nc2c1?
**A.** AC50 [1]: 7.74 µM (active); outcome [2]: inactive; outcome [3]: inactive; AC50 [4]: 7.3 µM (active); AC50 [5]: 2 µM (active); AC50 [6]: 6.31 µM (active); AC50 [7]: 17.7 µM (active); outcome [8]: inactive; outcome [9]: inactive; AC50 [10]: 6.55 µM (active); AC50 [11]: 8.99 µM (active); outcome [12]: inactive; AC50 [13]: 7.34 µM (active); AC50 [14]: 5 µM (active); AC50 [15]: 5.97 µM (active); AC50 [16]: 5 µM (active); AC50 [17]: 8.57 µM (active)

**Q.** For OC(Cc1ccccc1Cl)(Cn1[nH]cnc1=S)C1(Cl)CC1 (configuration not stated), which outcome [1] is on record?
**A.** inactive

**Q.** And the AC50 [4]?
**A.** 30.7 µM (active)

**Q.** What about the AC50 [5] of the same compound?
**A.** 59.8 µM (active)

**Q.** And the AC50 [6]?
**A.** 17.7 µM (active)

**Q.** And the outcome [7]?
**A.** inactive

**Q.** What about the outcome [8] of the same compound?
**A.** inactive

**Q.** And the outcome [9]?
**A.** inactive

**Q.** And the AC50 [10]?
**A.** 27.8 µM (active)

**Q.** What about the AC50 [12] of the same compound?
**A.** 33.2 µM (active)

**Q.** What about the outcome [13] of the same compound?
**A.** inactive

**Q.** What about the AC50 [14] of the same compound?
**A.** 21.4 µM (active)

**Q.** What about the AC50 [15] of the same compound?
**A.** 30.1 µM (active)

**Q.** And the outcome [16]?
**A.** inactive

**Q.** What about the outcome [18] of the same compound?
**A.** inactive

**Q.** What does the source list for COc1ccccc1N?
**A.** outcome [1]: inactive; outcome [2]: inactive; outcome [3]: inactive; outcome [4]: inactive; outcome [6]: inactive; outcome [7]: inactive; outcome [8]: inactive; outcome [19]: inactive; outcome [9]: inactive; outcome [20]: inactive; outcome [10]: inactive; outcome [12]: inactive; outcome [13]: inactive; outcome [14]: inactive; outcome [15]: inactive; outcome [16]: inactive
